Molecules are shown by their SMILES. Entries with a potency or affinity are not part of this list. Values without a mark were called inactive. No rule for the calls is given here.

The test is described as follows: VEEV CPE inhibition, infected Vero cells, confirmatory, 66.6 µM top concentration (AID 2409). The note with it: series mostly up to 66.6 µM; CPE inhibition: at the top concentration.
As to `COc1ccc(-c2csc(N(Cc3ccccc3)C(=O)c3ccccc3Cl)n2)cc1`, the “CPE inhibition” value is 16.8%.
Regarding `O=C(CSc1nc2ccccc2c(=O)n1-c1ccccc1F)Nc1ccc2c(c1)CCC2`, the “CPE inhibition” value is -5.29%.
To `O=c1c2cccc(Cl)c2nc2n1CCC2` belongs -11.8%.
To `CC1CC(C)CN(C(=O)CSc2nc3ccccc3c(=O)n2-c2ccc(F)cc2)C1` (stereo not drawn) belongs -17.1%.
To `Cc1cc(OC(=O)c2c(F)cccc2F)n(Cc2ccccc2)n1` belongs -10.9% [at 134 µM]; to `O=c1c2c(F)cccc2nc2n1CCC2`, -5.78%.
`O=C(CSc1nc2ccccc2c(=O)n1-c1ccc(F)cc1F)Nc1ccc(N2CCOCC2)cc1`: the “CPE inhibition” value was -5.87% [at 134 µM].
To `OC1c2c(F)cccc2N=C2CCCN21` (stereo not drawn) belongs 0.79% [at 134 µM]; to `CC1(O)c2cc(Br)ccc2N=C2CCCN21` (stereo not drawn), -18%.
Regarding `O=C(CSc1nc2ccc(F)cc2c(=O)n1-c1ccccc1)Nc1ccc2c(c1)CCC2`, the “CPE inhibition” value is -96.1% [at 134 µM].
Turning to `O=c1c2cc(Cl)cc(Cl)c2nc2n1CCC2`, the “CPE inhibition” value was -11.7%.
Turning to `OC1c2c(F)cccc2N=C2CCCCCN21` (stereo not drawn), the “CPE inhibition” value was -30.5% [at 134 µM].
To `Cc1ccc2nc3n(c(=O)c2c1)CCC3` belongs 3.91%.
Consider `O=C(CSc1nc2ccccc2c(=O)n1-c1ccc(F)cc1)Nc1ccc2c(c1)OCCO2`, for which the “CPE inhibition” value is -20.3%.
Consider `O=C(CSc1nc2ccccc2c(=O)n1-c1ccccc1)Nc1ccc2c(c1)CCC2`, for which the “CPE inhibition” value was -9.34%.
Take `O=C(CSc1nc2ccccc2c(=O)n1-c1ccc(Cl)c(Cl)c1)Nc1ccc2c(c1)CCC2`: the “CPE inhibition” value was -27.2%.
As for `OC1c2cc(Br)ccc2N=C2CCCCCN21` (stereo not drawn), the figure is -33.9% [at 134 µM]; as for `O=C(CSc1nc2ccccc2c(=O)n1-c1ccc(F)cc1)Nc1cccc2ccccc12`, -2.62%; as for `O=c1c2cc([N+](=O)[O-])ccc2nc2n1CCC2`, -0.71%.
`COc1ccccc1NC(=O)CSc1nc2ccccc2c(=O)n1-c1ccc(F)cc1`: the “CPE inhibition” value is 15.2%.
With `Nc1ccc2nc3n(c(=O)c2c1)CCC3`, the “CPE inhibition” value is -26.1%.
In the case of `O=c1c2cc(I)ccc2nc2n1CCC2`, the “CPE inhibition” value is -48.4%.
In the case of `CC(=O)Nc1ccc2nc3n(c(=O)c2c1)CCC3`, the “CPE inhibition” value is -33.2%.
As for `COc1cccc(-n2c(SCC(=O)Nc3ccc4c(c3)CCC4)nc3ccccc3c2=O)c1`, the figure is -32.3%.
On to `OC1c2cc(Br)ccc2N=C2CCCCN21` (stereo not drawn), for which the “CPE inhibition” value was -26.5% [at 134 µM].
As for `Cc1cccc2c(=O)n3c(nc12)CCC3`, the figure is -4.01%.
As for `O=C(CSc1nc2cccc(F)c2c(=O)n1-c1ccccc1)Nc1ccc2c(c1)CCC2`, the figure is 19.4% [at 134 µM]; as for `O=C(CSc1nc2ccccc2c(=O)n1-c1ccc(F)cc1F)Nc1ccc2c(c1)CCC2`, 2.77% [at 134 µM].
Regarding `OC1c2cc(I)ccc2N=C2CCCN21` (stereo not drawn), the “CPE inhibition” value was -61.1% [at 134 µM].
As for `O=C(CSc1nc2ccccc2c(=O)n1-c1ccc(F)c(Cl)c1)Nc1ccc2c(c1)CCC2`, the figure is -0.76%; as for `O=C(CSc1nc2cccc(I)c2c(=O)n1-c1ccccc1)Nc1ccc2c(c1)CCC2`, -11.4% [at 134 µM].
In the case of `OC1c2c(F)cccc2N=C2CCCCN21` (stereo not drawn), the “CPE inhibition” value is -13.1% [at 134 µM].
As for `O=[N+]([O-])c1ccc2c(c1)C(O)N1CCCC1=N2` (stereo not drawn), the figure is -4.15%; as for `Cc1cccc2nc3n(c(=O)c12)CCC3`, -1.93%.
For `CCCN(C(=O)c1ccccc1Cl)c1nc(-c2ccc(OC)cc2)cs1`, the “CPE inhibition” value is 1.7%.
To `O=C(CSc1nc2ccccc2c(=O)n1-c1ccc(F)cc1)Nc1ccc2c(c1)CCC2` belongs -15.7% [at 134 µM]; to `O=c1c2cc(Br)ccc2nc2n1CC/C2=C/c1ccccc1`, -43.2%; to `COc1ccc(-c2csc(N(C)C(=O)c3ccccc3Cl)n2)cc1`, -57.3%.

Source of the values: PubChem BioAssay AID2409 (Southern Research Specialized Biocontainment Screening …, 2010).
